Source: PubChem BioAssay
Values joined by “and” are separate entries in the source; they are usually repeats but may differ in a detail not shown here. Identical values can stand only once. For some of these results: Results with a measured potency or affinity are listed apart. Active and inactive are the calls of the source.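 The calls were made as follows, unless noted: active = compounds whose cell count with miR-34 switched on is under 0.7 times the count with it off; inactive = the rest.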

Columns and labels:
[1] = differential killing of epithelial or mesenchymal cells, primary screen, imaging, PC-3E GFP, TEM4-18 mCherry, co-culture (AID 1345086;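 active = compounds killing one labelled cell type while sparing the other, by normalised counts and ratio limits, not self-fluorescent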;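 as to all read-outs here: cells exposed to compound for 72 h before imaging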;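 as to red/green cell ratio (normalised): normalised mesenchymal count divided by normalised epithelial count so high means epithelial killing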); conditions: imaging cell counts, at 1 µM; for red/green cell ratio (normalised): actives lie on both sides, counts scaled to control wells, 1 = unselective
[2] = sensitizers of A549 cells to miR-34 induction, primary screen, imaging, A549 dox-inducible miR-34, nuclei and caspase counts (AID 1347080); conditions: A549 miR-34 inducible, Hoechst nuclei count, 48 h
[3] = survival rescue of mitochondrial mutant cells in low glucose, primary screen, MELAS cybrids, Rieske KO mouse fibroblasts, CellTiter-Glo (AID 1508586;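 active = mean z-score across replicates of 1.96 or higher in either the MELAS or the Rieske mutant cell line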;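 also: z relative to plate mean and SD of compound and empty wells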)
[4] = biological target: NAD(+) hydrolase SARM1 (Homo sapiens) (UniProt Q6SZW1); assay: SARM1 TIR NADase inhibitors, cell lysate, NAD-Glo luminescence (AID 1508614;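 active = compound whose remaining NAD level is above about 45 nM, limit read from the data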;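 also: higher remaining NAD means stronger inhibition of SARM1 NADase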); conditions: SAM-TIR HEK293T lysate NADase, at 1 µM, stronger effect = higher value
[5] = circadian clock period modulators, cell-based, LOPAC library, luminescence reporter (AID 2774; call rule not given here;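 also: values are relative to mean of DMSO wells on each plate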); conditions: circadian reporter cells, at 7 µM, actives lie on both sides
[6] = hESC survival regulators, cell-based (AID 493140; call rule not given here;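 also: cells exposed to compounds for four days before counting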); conditions: human embryonic stem cell survival screen; stronger effect = higher value
[7] = liver-stage malaria parasite growth inhibition, primary screen, cell-based, HepG2, luciferase luminescence, HepG2 viability (AID 624349; in the data active = parasite load remaining mostly below about 12%, no sharp cut-off; inactive = mostly above about 10%;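 also: 100% = mean of DMSO negative control wells on the same plate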); conditions: P. berghei liver stage in HepG2, luciferase luminescence, concentration not given here; parasite load remaining: stronger effect = lower value; viability: measured here: HepG2 viability without parasites
[8] = test system: Hepatitis C virus NS3 helicase; assay: HCV NS3 helicase inhibitors, primary screen, biochemical, fluorescence polarization, LOPAC1280 library (AID 687035; in the data active = inhibition above about 37%); conditions: Purified HCV NS3 helicase, Cy5-dT15 ssDNA binding fluorescence polarization; stronger effect = higher value; concentration not given here
[9] = Cy5 fluorescence quenching or enhancement artefacts, artefact control for HCV NS3 helicase inhibitor project, biochemical, LOPAC1280 (AID 687037; call rule not given here); conditions: Cy5-DNA-NS3h complex fluorescence interference counterscreen
[10] = phospholipid biosynthesis inhibitors in animal cells, primary screen, cell-based, LOPAC library, screen 4 (AID 1347384; call rule not given here); conditions: phospholipid biosynthesis inhibition screen, at 10 µM
[11] = viability rescue of complex I mutant cybrids, primary screen, cell-based, galactose medium, ATP luminescence (AID 1645843;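 active = z-score of at least 1.8 in each of two replicates, scored against plate mean and spread of sample wells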;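 also: positive z means more ATP and so rescue of galactose-driven cybrid death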); conditions: complex I mutant cybrid cells, 72 h, stronger effect = higher value
[12] = polyglutamine-triggered caspase-3 activation inhibitors, cell-based (AID 1583); conditions: polyglutamine-induced caspase-3 activation, cell assay; stronger effect = higher value;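 tested at 10 µM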
[13] = suppressors of polyQ aggregation in yeast, 75Q-TubU reporter (AID 1593); conditions: Yeast 75Q polyglutamine aggregation reporter
[14] = rescue of polyQ-huntingtin neuronal dysfunction in worms, whole organism, C. elegans mechanosensory neurons, N-terminal huntingtin (AID 1599); conditions: touch response, stronger effect = higher value
[15] = inhibitors of mitochondrial cytochrome c release, biochemical, purified mitochondria (AID 1603); conditions: stronger effect = lower value;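 also: mouse liver mitochondria challenged with calcium chloride; signal normalized to the plate average as 100%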
[16] = inhibitors of polyQ protein aggregation (AID 1604); conditions: polyglutamine-induced protein aggregation inhibition assay; stronger effect = higher value; tested at 2.5 µM
[17] = enhancers of glutamate uptake in motor neurons, MN-1 cell line (AID 1612); conditions: MN-1 motor neuron cells, stronger effect = higher value;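 also: tested at 1 µM final; 0% = mean of DMSO vehicle wells on each plate; positive means more glutamate uptake than control and negative means less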
[18] = suppressors of polyglutamine aggregation in yeast, 75Q-TubH (AID 1616); conditions: S. cerevisiae 75Q-TubH polyglutamine aggregation suppression; stronger effect = higher value
[19] = biological target: Mitogen-activated protein kinase 7 (Homo sapiens) (UniProt Q13164); assay: ERK5 transactivation activators in reporter cells, primary screen, cell-based, HTS (AID 1508626;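 active = luciferase signal above three times the same-plate solvent-only control wells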;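 also: luciferase driven by Gal4-ERK5 fusion binding five Gal4 sites before minimal TATA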); conditions: HeLa Gal4-ERK5 transactivation, 18 h, at 5 µM, stronger effect = higher value
[20] = measured here: epithelial PC-3E GFP cell survival
[21] = measured here: mesenchymal TEM4-18 mCherry cell survival
[22] = stronger effect = lower value, cell number ratio, induced over uninduced
[23] = measured here: relative caspase fold change +Dox/-Dox
[24] = measured here: total cells with miR-34 induction, stronger effect = lower value
[25] = measured here: total cells without miR-34 induction
[26] = MELAS cybrid survival, CellTiter-Glo 48 h, stronger effect = higher value
[27] = Rieske KO mouse fibroblast survival, CellTiter-Glo 72 h

Sequence of NAD(+) hydrolase SARM1 (Homo sapiens) (Q6SZW1 whole entry, looked up): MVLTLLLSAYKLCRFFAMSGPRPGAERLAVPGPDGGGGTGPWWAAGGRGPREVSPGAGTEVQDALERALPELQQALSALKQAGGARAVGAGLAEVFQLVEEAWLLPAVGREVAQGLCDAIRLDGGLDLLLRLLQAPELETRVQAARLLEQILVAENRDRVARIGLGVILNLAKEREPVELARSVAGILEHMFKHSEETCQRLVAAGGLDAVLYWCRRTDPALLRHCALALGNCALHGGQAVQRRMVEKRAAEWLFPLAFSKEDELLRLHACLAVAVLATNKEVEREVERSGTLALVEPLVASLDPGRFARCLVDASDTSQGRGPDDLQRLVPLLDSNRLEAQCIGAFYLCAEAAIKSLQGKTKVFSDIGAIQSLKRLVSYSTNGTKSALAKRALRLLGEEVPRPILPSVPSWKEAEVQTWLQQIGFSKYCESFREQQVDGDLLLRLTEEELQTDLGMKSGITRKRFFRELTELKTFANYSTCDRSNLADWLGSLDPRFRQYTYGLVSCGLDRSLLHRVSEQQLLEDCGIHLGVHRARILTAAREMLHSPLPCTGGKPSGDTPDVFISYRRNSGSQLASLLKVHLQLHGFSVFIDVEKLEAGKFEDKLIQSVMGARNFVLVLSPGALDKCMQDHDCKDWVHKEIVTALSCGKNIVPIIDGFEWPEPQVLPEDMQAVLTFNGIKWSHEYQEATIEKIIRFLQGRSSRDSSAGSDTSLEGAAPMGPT
Sequence of Mitogen-activated protein kinase 7 (Homo sapiens) (Q13164 whole entry, looked up, the tested form may be a part): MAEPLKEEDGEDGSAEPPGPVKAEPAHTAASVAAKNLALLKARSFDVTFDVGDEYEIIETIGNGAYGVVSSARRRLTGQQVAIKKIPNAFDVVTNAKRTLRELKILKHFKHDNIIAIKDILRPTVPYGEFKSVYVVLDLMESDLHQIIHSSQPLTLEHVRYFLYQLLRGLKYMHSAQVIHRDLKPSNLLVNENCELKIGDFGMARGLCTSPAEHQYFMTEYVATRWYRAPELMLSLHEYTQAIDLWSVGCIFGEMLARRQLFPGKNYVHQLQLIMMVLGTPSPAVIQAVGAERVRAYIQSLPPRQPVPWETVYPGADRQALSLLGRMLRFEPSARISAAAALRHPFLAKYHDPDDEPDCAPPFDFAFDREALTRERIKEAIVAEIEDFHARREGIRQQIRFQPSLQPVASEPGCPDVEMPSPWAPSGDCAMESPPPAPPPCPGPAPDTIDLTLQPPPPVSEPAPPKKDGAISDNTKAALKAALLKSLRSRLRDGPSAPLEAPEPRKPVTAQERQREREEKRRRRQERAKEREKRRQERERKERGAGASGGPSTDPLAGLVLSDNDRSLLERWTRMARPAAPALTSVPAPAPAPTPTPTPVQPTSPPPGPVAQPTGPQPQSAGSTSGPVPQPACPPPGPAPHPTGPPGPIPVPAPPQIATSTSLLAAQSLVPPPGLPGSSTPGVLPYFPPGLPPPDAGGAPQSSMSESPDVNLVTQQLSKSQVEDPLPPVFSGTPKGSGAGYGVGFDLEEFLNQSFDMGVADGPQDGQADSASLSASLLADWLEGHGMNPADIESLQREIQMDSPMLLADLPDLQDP

Structure (SMILES): Cc1oc(=O)oc1CN1CCN(c2cc3c(cc2F)c(=O)c(C(=O)O)c2n3C(C)C2)CC1 (stereo unspecified)
- red/green cell ratio (normalised) [1]: 0.94 (inactive)
- normalised cell number [1, 20]: 0.97
- normalised cell number [1, 21]: 0.91
- fold change [2, 22]: 0.994 (inactive)
- fold change [2, 23]: 0.87
- cell count [2, 24]: 9060
- cell count [2, 25]: 9120

Structure (SMILES): CC1=CC(=O)NS(=O)(=O)O1
- red/green cell ratio (normalised) [1]: 1.16 (inactive)
- normalised cell number [1, 20]: 0.89
- normalised cell number [1, 21]: 1.03
- fold change [2, 22]: 0.852 (inactive) and 0.934 (inactive)
- fold change [2, 23]: 0.799 and 0.672
- cell count [2, 24]: 7390 and 8400
- cell count [2, 25]: 8680 and 8990
- z-score [3, 26]: -0.393 (inactive)
- z-score [3, 27]: -0.0842
- remaining NAD [4]: 10 nM (inactive)

Structure (SMILES): O=C(O)c1ccccc1-c1c2cc(I)c(=O)c(I)c-2oc2c(I)c(O)c(I)cc12
- red/green cell ratio (normalised) [1]: 0.52 (inactive)
- normalised cell number [1, 20]: 0.98
- normalised cell number [1, 21]: 0.5
- fold change [2, 22]: 0.927 (inactive)
- fold change [2, 23]: 0.976
- cell count [2, 24]: 9160
- cell count [2, 25]: 9880

Structure (SMILES): CC(C)Cc1ccc([C@H](C)C(=O)O)cc1
- period change [5]: -0.055 h (inactive)
- survival [6]: 6.58 (inactive)
- parasite load remaining [7]: 89.2% (inactive)
- viability [7]: 95.1%
- inhibition [8]: -6% (inactive)
- fluorescence ratio (interference) [9]: 0.9 (inactive)
- red/green cell ratio (normalised) [1]: 0.85 (inactive)
- normalised cell number [1, 20]: 0.93
- normalised cell number [1, 21]: 0.79
- fold change [2, 22]: 1.1 (inactive) and 0.885 (inactive)
- fold change [2, 23]: 1.11 and 1.2
- cell count [2, 24]: 10400 and 9190
- cell count [2, 25]: 9420 and 10400
- outcome [10]: inactive
- z-score [3, 26]: 0.343 (inactive)
- z-score [3, 27]: -0.398
- remaining NAD [4]: 26 nM (inactive)
- z-score [11]: 0.53 (inactive)

Structure (SMILES): CCOC(=O)CC(=O)N1CCSC1COc1ccccc1OC (stereo unspecified)
- red/green cell ratio (normalised) [1]: 1.03 (inactive)
- normalised cell number [1, 20]: 0.9
- normalised cell number [1, 21]: 0.93
- fold change [2, 22]: 0.901 (inactive) and 0.963 (inactive)
- fold change [2, 23]: 1.01 and 0.429
- cell count [2, 24]: 7560 and 7640
- cell count [2, 25]: 8380 and 7930
- z-score [3, 26]: -0.272 (inactive)
- z-score [3, 27]: -0.0679
- remaining NAD [4]: 10 nM (inactive)

Structure (SMILES): CCNC1CN(CCCOC)S(=O)(=O)c2sc(S(N)(=O)=O)cc21 (stereo unspecified)
- red/green cell ratio (normalised) [1]: 0.72 (inactive)
- normalised cell number [1, 20]: 1.22
- normalised cell number [1, 21]: 0.87
- fold change [2, 22]: 0.853 (inactive)
- fold change [2, 23]: 0.647
- cell count [2, 24]: 8320
- cell count [2, 25]: 9750
- z-score [3, 26]: -0.247 (inactive)
- z-score [3, 27]: -0.152

Structure (SMILES): CN(C)CC(c1ccc(O)cc1)C1(O)CCCCC1 (stereo unspecified)
- red/green cell ratio (normalised) [1]: 1 (inactive)
- normalised cell number [1, 20]: 0.79
- normalised cell number [1, 21]: 0.79
- fold change [2, 22]: 0.982 (inactive) and 0.891 (inactive) and 0.889 (inactive)
- fold change [2, 23]: 0.639 and 1.05 and 1.37
- cell count [2, 24]: 9600 and 8680
- cell count [2, 25]: 9780 and 9740 and 9750
- z-score [3, 26]: -0.237 (inactive) and -0.203 (inactive)
- z-score [3, 27]: -0.123 and -0.139
- remaining NAD [4]: 10 nM (inactive)

Structure (SMILES): C[C@]12CCC(=O)C=C1[C@@H]1C[C@@H]1C1C2CC[C@@]2(C)C1[C@@H]1C[C@@H]1[C@@]21CCC(=O)O1 (stereo partly specified)
- red/green cell ratio (normalised) [1]: 0.65 (inactive)
- normalised cell number [1, 20]: 1.4
- normalised cell number [1, 21]: 0.91
- fold change [2, 22]: 1.02 (inactive)
- fold change [2, 23]: 0.868
- cell count [2, 24]: 7990
- cell count [2, 25]: 7840

Structure (SMILES): N[C@H]1CONC1=O
- period change [5]: -0.055 h (inactive)
- survival [6]: 1.5 (inactive)
- parasite load remaining [7]: 74% (inactive)
- viability [7]: 71%
- inhibition [8]: 0% (inactive)
- fluorescence ratio (interference) [9]: 1 (inactive)
- red/green cell ratio (normalised) [1]: 0.88 (inactive)
- normalised cell number [1, 20]: 1.18
- normalised cell number [1, 21]: 1.03
- fold change [2, 22]: 1.03 (inactive) and 0.935 (inactive) and 0.898 (inactive)
- fold change [2, 23]: 1.58 and 1.14 and 0.652
- cell count [2, 24]: 10600 and 9010 and 9280
- cell count [2, 25]: 10300 and 9640
- outcome [10]: inactive
- z-score [3, 26]: -0.786 (inactive)
- z-score [3, 27]: -1.27
- remaining NAD [4]: 10 nM (inactive)
- z-score [11]: -0.18 (inactive)

Structure (SMILES): CO[C@@]12[C@@H]3NC3CN1C1=C(C(=O)C(N)=C(C)C1=O)[C@@H]2COC(N)=O (stereo partly specified)
- inhibition [12]: -29.8%
- score [13]: 2
- rescue above control [14]: 0
- cytochrome c release ratio [15]: 1
- inhibition of aggregation [16]: 29.2%
- glutamate uptake change [17]: 0.5%
- aggregation suppression score [18]: 1.38
- parasite load remaining [7]: 0.12% (inactive)
- viability [7]: 22.5%
- red/green cell ratio (normalised) [1]: 1.09 (inactive)
- normalised cell number [1, 20]: 1.03
- normalised cell number [1, 21]: 1.13
- fold change [2, 22]: 0.986 (inactive)
- fold change [2, 23]: 0.958
- cell count [2, 24]: 1840
- cell count [2, 25]: 1870

Structure (SMILES): CC(=O)c1ccc(S(=O)(=O)NC(=O)NC2CCCCC2)cc1
- period change [5]: -0.09 h (inactive)
- survival [6]: 14 (inactive)
- parasite load remaining [7]: 38.7% (inactive) and 91.1% (inactive) and 69.3% (inactive)
- viability [7]: 49.8% and 90.7% and 105%
- inhibition [8]: -2% (inactive)
- fluorescence ratio (interference) [9]: 1 (inactive)
- red/green cell ratio (normalised) [1]: 0.86 (inactive)
- normalised cell number [1, 20]: 0.99
- normalised cell number [1, 21]: 0.85
- fold change [2, 22]: 1.04 (inactive) and 0.892 (inactive) and 0.85 (inactive)
- fold change [2, 23]: 2.43 and 1.31 and 5.06
- cell count [2, 24]: 10800 and 8720 and 11600
- cell count [2, 25]: 10400 and 9780 and 13600
- outcome [10]: inactive
- z-score [3, 26]: 0.0376 (inactive)
- z-score [3, 27]: -0.115
- remaining NAD [4]: 10 nM (inactive)
- luciferase signal [19]: 44 AU (inactive)
- z-score [11]: 0.71 (inactive)

Structure (SMILES): C=C1CC2C3C=C(C)C4=CC(=O)CC[C@]4(C)C3CC[C@]2(C)[C@@]1(OC(C)=O)C(C)=O (stereo partly specified)
- red/green cell ratio (normalised) [1]: 1.26 (inactive)
- normalised cell number [1, 20]: 0.99
- normalised cell number [1, 21]: 1.24
- fold change [2, 22]: 0.949 (inactive)
- fold change [2, 23]: 1.45
- cell count [2, 24]: 4400
- cell count [2, 25]: 4640

Structure (SMILES): N=C(N)SCCN
- period change [5]: -0.04 h (inactive)
- inhibition [8]: -3% (inactive)
- fluorescence ratio (interference) [9]: 1 (inactive)
- red/green cell ratio (normalised) [1]: 0.88 (inactive)
- normalised cell number [1, 20]: 1.12
- normalised cell number [1, 21]: 0.98
- fold change [2, 22]: 0.958 (inactive) and 1.11 (inactive)
- fold change [2, 23]: 2.51 and 0.757
- cell count [2, 24]: 9240 and 6110
- cell count [2, 25]: 9640 and 5490
- outcome [10]: inactive
- luciferase signal [19]: 96 AU (inactive)
- z-score [11]: -0.855 (inactive)
